Screening data from PubChem.
SW480 rereplic = DNA re-replication induction in SW480 cells; SW480 DNA re-replication, Hoechst DNA content imaging, 48 h; Potency, µM (highest dose often 46.1 µM), for inactives: top-dose re-replication activation, actives largely listed as activators; hit rate 1.8% among 340,000; further: % of control where 0% means no effect; nearly all actives have a fitted effect of over 55% in size
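SW480 cells exposed to compounds for 48 hr at 37 C, 5% CO2, then Hoechst-stained 40 min. Nuclear DNA content imaged by fluorescence scanning (405 nm excitation, 500-530 nm emission); re-replication scored as increased high-intensity nuclei.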
KB-3-1 tox = KB-3-1 parental cell cytotoxicity. KB-3-1 viability, CellTiter-Glo ATP luminescence, 72 h. Potency, µM (series often up to 46.1 µM), most hits filed as cytotoxic. hit rate 1.4% among 400,000; further: on the % scale 0 is the no-effect control and ±100 the full control effect; nearly all actives have a fitted effect of over 60% in size
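Here the drug-naive KB-3-1 line serves as comparator for MDR sub-line selectivity; cells received compound titrations, 72 h at 37 °C, then CellTiter-Glo readout.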
KB-V1 MDR tox = KB-V1 MDR subline cytotoxicity. Potency, µM (titrated, usually from 46.1 µM), most hits filed as cytotoxic. hit rate 3.4% among 400,000. AID 1347076. KB-V1 MDR cells viability, CellTiter-Glo, 72 h; further: on the % scale 0 is the no-effect control and ±100 the full control effect; nearly all actives have a fitted effect of over 60% in size
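Cells of the MDR subline KB-V1 are plated, dosed with compound at multiple concentrations, and incubated 72 h at 37 degrees C; CellTiter-Glo is then added and luminescence read after 10 min.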
HT1080 IDH1KD tx = HT-1080 IDH1 knockdown cell toxicity (counter line). HT-1080 IDH1 knockdown viability, ATP luminescence, 48 h. Potency, µM (top dose mostly 46.1 µM), without a hit: top-dose activity, negative = toxicity, actives largely listed as cytotoxic. hit rate 2% among 360,000. AID 686971;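 further: 0% = DMSO wells and -100% = cell-free medium wells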
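CellTiter-Glo luminescence after 48 h compound exposure at 37 degrees C of IDH1-knockdown HT-1080 cells in 5% FBS RPMI. %Activity scaled between DMSO wells and cell-free media wells, with curves fitted and assigned curve classes.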
HT1080-NT tox = kills 2HG-producing HT-1080-NT fibrosarcoma cells | HT-1080-NT fibrosarcoma viability, CellTiter-Glo ATP luminescence, 48 h | Potency, µM (titrated, usually from 46.1 µM), inactives show at the top dose activity, negative = less viability, usual class: cytotoxic | hit rate 1.6% among 360,000 | AID 686970;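 further: NT is the 2HG producing partner of a matched IDH1 knockdown line; 0% = DMSO-treated cells and -100% = media-only wells without cells; nearly all actives have a fitted effect of over 55% in size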
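Viability of the 2HG-overproducing fibrosarcoma line after 48 hours of compound exposure at 37 degrees C was determined by luminescence with CellTiter-Glo, and concentration-effect curves were then fitted and categorized.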
MCF10A rereplic = induces DNA re-replication in MCF 10a normal breast cells. Potency, µM (highest dose often 46.1 µM), for inactives: top-dose activity, positive = re-replication, most hits filed as activators. AID 624296. MCF 10A DNA re-replication, Hoechst nuclear intensity, 48 h. hit rate 2.9% among 350,000; further: % of control where 0% means no effect; nearly all actives have a fitted effect of over 50% in size
Numbers without * were called inactive; i = inactive; ? = inconclusive; . = no result shown. The list is not random: actives were taken first. Their share in the collection is about 8%. The call rests on the fitted dose curve; in most records, active means well fitted curve in the direction sought with a large enough effect; inconclusive means small, poorly fitted or top-dose-only effect, or another doubt; inactive means no such curve, though single readings can be large; an effect the other way counts as inactive or inconclusive. Potency means the concentration at half of the fitted maximal effect.

SMILES	SW480 rereplic	KB-3-1 tox	KB-V1 MDR tox	HT1080 IDH1KD tx	HT1080-NT tox	MCF10A rereplic
S=C1NC(c2ccccc2)=NCN1c1ccc(Cl)cc1	0%	i	i	1%	9%	1%
N=C(N)SCc1cn(-c2ccccc2)nc1-c1ccc(Br)cc1	18%	?	18µM*	5.2µM*	5.2µM*	?
COC(=O)c1sccc1NC(=O)Cn1nnc(-c2ccc(C)cc2)n1	-5%	i	21µM*	0%	6%	3%
CN(C)Cc1csc(NC(=O)Nc2ccccc2Cc2ccccc2)n1	.	i	i	?	15µM*	.
CCOc1ccc(CCNC(=O)c2cc3c(-c4ccc(OC)c(OC)c4)nn(C)c3s2)cc1OCC	.	i	23µM*	.	.	.
O=C(CC(=O)c1ccccc1)CS(=O)(=O)c1ccccc1	5%	i	12µM*	-18%	4%	?
COc1ccc(OC)c(CN2CCN(Cc3ccc(OC)c(OC)c3OC)CC2)c1	.	i	i	-10%	-17%	.
Cc1cc(NC(=O)Cc2csc(-c3ccccc3)n2)ccc1Br	-117%	?	18µM*	5%	0%	4%
CCc1nnc(NC(=O)Cc2ccc(OC)c(OC)c2)s1	-12%	i	i	1%	3%	0%
Cc1ccc2oc(-c3ccc(Cl)c(NC(=O)Cc4ccccc4)c3)nc2c1	.	i	i	.	.	.
O=C(c1ccc(Cl)c(S(=O)(=O)N2CCCC2)c1)N1CCN(c2ccccn2)CC1	-1%	i	i	-7%	2%	-2%
O=C(CSc1ccccn1)Nc1nc2ccccc2s1	-7%	i	i	-2%	-2%	4%
O=C(NCCC1=CCCCC1)C1CCC(CNc2nc(=S)[nH]c3ccccc23)CC1 (configuration not stated)	10%	?	21µM*	-9%	-2%	26µM*
COc1ccc(C(=O)N2CCCC2)cc1S(=O)(=O)N1CCOCC1	-1%	23µM*	i	4%	5%	-1%
Cc1ccc2[nH]cc(CCNC(=O)c3cccnc3)c2c1	12%	i	i	12%	1%	21µM*
Cc1ccc2oc(-c3cccc(N)c3)nc2c1	-8%	i	?	-14%	-9%	-42%
O=C(Nc1cc(Cl)ccc1Oc1ccccc1)C1=COCCO1	2%	i	?	-8%	-10%	?
CC1CC(N(C(=O)c2ccco2)c2ccccc2)c2ccccc2N1C(=O)c1ccco1 (configuration not stated)	?	i	i	-27%	-7%	30%
CC1CC(C)CN(Cc2nc(N)nc(Nc3ccc4ccccc4c3)n2)C1 (configuration not stated)	9.2µM*	12µM*	?	?	?	5.8µM*
CC1CN(CC(O)COc2ccc(C(C)C)cc2)CC(C)O1 (configuration not stated)	-7%	i	i	2%	-1%	19%
O=C(NCc1cccs1)C1CCCN1S(=O)(=O)c1ccccc1F (configuration not stated)	-1%	i	12µM*	-2%	2%	10%
CC(C)OC(=O)n1c(=S)oc2ccccc21	?	i	i	-1%	-4%	4.6µM*
CC(C)(C)OC(=O)N(CCc1ccccc1)Cc1ccccc1OCc1cccc(NC(=O)C2CCCC2)c1	12%	i	i	1%	?	17%
N#CC1=C(N)OC2=C(CC/C2=C\c2ccccc2)C1c1ccccc1 (configuration not stated)	15µM*	?	?	-21%	-21%	5.8µM*
COc1ccc(NC(=O)c2ccc(OC(=S)N(C)c3ccc(OC)cc3)cc2)cc1	-9%	i	i	-24%	-26%	-10%
CC(=O)C1=C(Nc2ccccc2)CC(C)(O)C(C(C)=O)C1c1ccccc1 (configuration not stated)	-4%	i	i	-10%	-6%	18%
COC(=O)c1c(NC(=O)CSc2ncn[nH]2)sc(C)c1C	0%	i	21µM*	-10%	0%	7%
